# For some assays here: Results with a measured potency or affinity are listed apart.
# Experiments:
# Design in all cases: scale not given: direction of the effect not stated beside the values
# [1] = biological target: Protein translocase subunit SecA (Escherichia coli (strain K12)) (UniProt P10408); experiment: Assay to Identify E. coli SecA ATPase Inhibitors; type: functional; settings: 30 µM
# [2] = biological target: T1, Ubiquitin-activating enzyme e1, putative (Leishmania donovani (strain BPK282A1)) (UniProt E9BSI1); experiment: Leishmania donovani Ubiquitin Activating Enzyme (LdE1); type: functional; settings: 30 µM
# T1 sequence (whole entry): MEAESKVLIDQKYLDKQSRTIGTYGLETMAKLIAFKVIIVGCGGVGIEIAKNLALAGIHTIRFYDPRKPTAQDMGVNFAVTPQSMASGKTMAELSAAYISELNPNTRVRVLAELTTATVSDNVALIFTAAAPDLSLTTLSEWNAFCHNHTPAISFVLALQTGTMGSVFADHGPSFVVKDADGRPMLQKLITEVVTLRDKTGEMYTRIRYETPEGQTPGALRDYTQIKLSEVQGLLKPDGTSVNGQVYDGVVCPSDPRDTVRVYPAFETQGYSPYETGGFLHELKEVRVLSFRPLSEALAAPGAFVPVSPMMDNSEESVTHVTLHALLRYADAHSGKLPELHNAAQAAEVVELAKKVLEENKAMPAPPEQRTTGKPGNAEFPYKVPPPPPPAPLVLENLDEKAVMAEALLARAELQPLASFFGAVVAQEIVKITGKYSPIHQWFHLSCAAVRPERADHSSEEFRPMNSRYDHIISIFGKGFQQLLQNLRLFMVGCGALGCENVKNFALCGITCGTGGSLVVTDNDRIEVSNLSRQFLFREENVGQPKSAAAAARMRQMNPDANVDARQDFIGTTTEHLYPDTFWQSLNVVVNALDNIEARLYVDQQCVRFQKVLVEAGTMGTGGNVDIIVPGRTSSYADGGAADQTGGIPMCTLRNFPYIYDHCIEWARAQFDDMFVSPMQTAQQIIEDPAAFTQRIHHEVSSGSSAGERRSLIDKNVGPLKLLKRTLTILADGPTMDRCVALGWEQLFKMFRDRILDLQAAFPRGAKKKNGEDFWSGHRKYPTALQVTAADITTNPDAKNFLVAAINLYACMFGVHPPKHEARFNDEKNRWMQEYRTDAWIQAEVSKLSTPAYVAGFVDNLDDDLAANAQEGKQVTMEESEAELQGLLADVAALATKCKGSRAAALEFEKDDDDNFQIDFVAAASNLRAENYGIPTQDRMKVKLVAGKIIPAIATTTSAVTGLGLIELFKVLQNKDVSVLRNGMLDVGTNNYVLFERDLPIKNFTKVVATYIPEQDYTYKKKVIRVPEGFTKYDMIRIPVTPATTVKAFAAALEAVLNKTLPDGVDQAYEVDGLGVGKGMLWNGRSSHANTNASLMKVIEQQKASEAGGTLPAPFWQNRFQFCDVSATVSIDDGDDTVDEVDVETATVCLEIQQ
# [3] = biological target: AMP-activated protein kinase, AMPK (Homo sapiens) (UniProt P54646+O43741+P54619+Q9UGJ0+Q9Y478+Q13131+Q9UGI9); experiment: AMP-dependent Kinase enzyme assay. An in vitro enzyme assay that detects ADP turnover that is directly proportional to AMPK activity. This uses naive AMPK that is activated during the assay with MK-8722; type: functional; settings: 30 µM
# [4] = biological target: Sialic acid-binding Ig-like lectin 9 (Homo sapiens) (UniProt Q9Y336); experiment: Hs-Siglec9 ALPHAscreen SOP 20170721; settings: 10 µM
# Sequence of Sialic acid-binding Ig-like lectin 9 (Homo sapiens) (Q9Y336 whole entry): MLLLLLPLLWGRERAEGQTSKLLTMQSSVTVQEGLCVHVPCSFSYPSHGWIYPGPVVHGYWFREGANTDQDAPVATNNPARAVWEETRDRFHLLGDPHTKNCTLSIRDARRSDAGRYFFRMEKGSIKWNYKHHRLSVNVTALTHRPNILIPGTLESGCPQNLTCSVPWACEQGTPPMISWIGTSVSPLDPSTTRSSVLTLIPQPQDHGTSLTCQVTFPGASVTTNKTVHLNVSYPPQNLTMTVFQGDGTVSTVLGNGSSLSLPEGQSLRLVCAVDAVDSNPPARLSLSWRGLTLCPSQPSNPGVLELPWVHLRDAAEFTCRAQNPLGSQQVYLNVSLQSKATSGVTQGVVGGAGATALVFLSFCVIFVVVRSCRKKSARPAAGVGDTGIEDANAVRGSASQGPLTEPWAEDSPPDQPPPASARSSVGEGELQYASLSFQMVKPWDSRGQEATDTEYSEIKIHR
# [5] = system: Trypanosoma cruzi; experiment: Trypanosoma cruzi phosphomannomutase and mannose-1-phosphate guanylyltransferase assay; type: functional; settings: 10 µM
# [6] = biological target: T2, Arginase-2, mitochondrial (Homo sapiens) (UniProt P78540); experiment: in vitro enzyme assay to detect the production of urea directly proportional to the activity of Arginase II; type: functional; settings: 33.3 µM; also: in the data most compounds retested in dose-response had high values
# T2 sequence (whole entry): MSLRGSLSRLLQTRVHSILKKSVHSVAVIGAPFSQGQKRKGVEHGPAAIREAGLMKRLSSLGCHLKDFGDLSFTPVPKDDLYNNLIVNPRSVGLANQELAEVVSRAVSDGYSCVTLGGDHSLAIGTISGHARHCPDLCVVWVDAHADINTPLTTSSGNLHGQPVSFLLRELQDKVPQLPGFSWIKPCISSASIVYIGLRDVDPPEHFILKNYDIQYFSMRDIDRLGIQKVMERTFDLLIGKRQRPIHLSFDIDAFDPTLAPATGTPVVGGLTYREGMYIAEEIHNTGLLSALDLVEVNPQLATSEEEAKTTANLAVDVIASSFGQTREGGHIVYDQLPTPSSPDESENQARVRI
# [7] = biological target: T3, Proteasome subunit beta (Trypanosoma cruzi) (UniProt O96673); experiment: Trypanosoma cruzi proteasome chymotrypsin-like activity (TcProtChymo) assay.; also: in the data most compounds retested in dose-response had high values; type: functional; settings: 9.37 µM
# T3 sequence (whole entry): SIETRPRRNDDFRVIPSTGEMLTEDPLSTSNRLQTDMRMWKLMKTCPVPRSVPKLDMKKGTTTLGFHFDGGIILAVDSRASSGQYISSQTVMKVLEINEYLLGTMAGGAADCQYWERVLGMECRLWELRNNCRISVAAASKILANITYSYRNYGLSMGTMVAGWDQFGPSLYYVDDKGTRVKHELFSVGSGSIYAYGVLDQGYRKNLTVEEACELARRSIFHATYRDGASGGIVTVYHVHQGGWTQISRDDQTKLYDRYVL
# [8] = species on record: Homo sapiens; experiment: To identify inhibition of the IFN signalling (Jak-Stat) pathway via expression of an eGFP reporter gene under the control of an IFN-stimulated response element (ISRE) containing MxA promoter.; type: functional; settings: 30 µM
# [9] = biological target: T4, Tyrosyl-tRNA synthetase, putative (Trypanosoma cruzi (strain CL Brener)) (UniProt Q4DSP6); experiment: Trypanosoma cruzi tyrosyl tRNA synthetase (TcYRS) _High Tyrosine SOP; type: functional; settings: 30 µM; also: in the data most compounds retested in dose-response had high values
# T4 sequence (whole entry): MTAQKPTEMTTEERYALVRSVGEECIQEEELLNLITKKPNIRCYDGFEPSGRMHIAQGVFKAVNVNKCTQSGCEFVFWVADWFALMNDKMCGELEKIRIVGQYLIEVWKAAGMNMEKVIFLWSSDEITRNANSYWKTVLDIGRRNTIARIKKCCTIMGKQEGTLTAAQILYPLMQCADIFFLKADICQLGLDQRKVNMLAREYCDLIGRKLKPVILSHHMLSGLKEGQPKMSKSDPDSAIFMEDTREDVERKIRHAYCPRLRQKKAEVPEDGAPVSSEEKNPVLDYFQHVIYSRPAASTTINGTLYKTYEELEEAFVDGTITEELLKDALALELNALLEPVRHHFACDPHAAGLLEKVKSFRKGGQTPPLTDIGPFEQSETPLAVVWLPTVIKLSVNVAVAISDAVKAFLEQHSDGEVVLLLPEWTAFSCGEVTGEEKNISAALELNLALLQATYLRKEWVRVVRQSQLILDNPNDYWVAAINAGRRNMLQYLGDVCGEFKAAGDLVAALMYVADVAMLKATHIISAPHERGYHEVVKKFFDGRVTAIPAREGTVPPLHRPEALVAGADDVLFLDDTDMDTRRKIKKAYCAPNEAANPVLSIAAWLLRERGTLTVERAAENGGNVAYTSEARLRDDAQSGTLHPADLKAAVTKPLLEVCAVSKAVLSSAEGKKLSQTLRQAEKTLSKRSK
# [10] = biological target: T4, Tyrosyl-tRNA synthetase, putative (Trypanosoma cruzi (strain CL Brener)); experiment: Trypanosoma cruzi tyrosyl tRNA synthetase (TcYRS) SOP; type: functional; settings: 30 µM
# [11] = biological target: Chromo domain-containing protein 1 (Saccharomyces cerevisiae (strain ATCC 204508 / S288c) (Baker's yeast)) (UniProt P32657); experiment: ScCHD-1 Enzyme Inhibition Assay; type: functional; settings: 30 µM; also: in the data most compounds retested in dose-response had high values
# Sequence of Chromo domain-containing protein 1 (Saccharomyces cerevisiae (strain ATCC 204508 / S288c) (Baker's yeast)) (P32657 whole entry, the tested form may be a part): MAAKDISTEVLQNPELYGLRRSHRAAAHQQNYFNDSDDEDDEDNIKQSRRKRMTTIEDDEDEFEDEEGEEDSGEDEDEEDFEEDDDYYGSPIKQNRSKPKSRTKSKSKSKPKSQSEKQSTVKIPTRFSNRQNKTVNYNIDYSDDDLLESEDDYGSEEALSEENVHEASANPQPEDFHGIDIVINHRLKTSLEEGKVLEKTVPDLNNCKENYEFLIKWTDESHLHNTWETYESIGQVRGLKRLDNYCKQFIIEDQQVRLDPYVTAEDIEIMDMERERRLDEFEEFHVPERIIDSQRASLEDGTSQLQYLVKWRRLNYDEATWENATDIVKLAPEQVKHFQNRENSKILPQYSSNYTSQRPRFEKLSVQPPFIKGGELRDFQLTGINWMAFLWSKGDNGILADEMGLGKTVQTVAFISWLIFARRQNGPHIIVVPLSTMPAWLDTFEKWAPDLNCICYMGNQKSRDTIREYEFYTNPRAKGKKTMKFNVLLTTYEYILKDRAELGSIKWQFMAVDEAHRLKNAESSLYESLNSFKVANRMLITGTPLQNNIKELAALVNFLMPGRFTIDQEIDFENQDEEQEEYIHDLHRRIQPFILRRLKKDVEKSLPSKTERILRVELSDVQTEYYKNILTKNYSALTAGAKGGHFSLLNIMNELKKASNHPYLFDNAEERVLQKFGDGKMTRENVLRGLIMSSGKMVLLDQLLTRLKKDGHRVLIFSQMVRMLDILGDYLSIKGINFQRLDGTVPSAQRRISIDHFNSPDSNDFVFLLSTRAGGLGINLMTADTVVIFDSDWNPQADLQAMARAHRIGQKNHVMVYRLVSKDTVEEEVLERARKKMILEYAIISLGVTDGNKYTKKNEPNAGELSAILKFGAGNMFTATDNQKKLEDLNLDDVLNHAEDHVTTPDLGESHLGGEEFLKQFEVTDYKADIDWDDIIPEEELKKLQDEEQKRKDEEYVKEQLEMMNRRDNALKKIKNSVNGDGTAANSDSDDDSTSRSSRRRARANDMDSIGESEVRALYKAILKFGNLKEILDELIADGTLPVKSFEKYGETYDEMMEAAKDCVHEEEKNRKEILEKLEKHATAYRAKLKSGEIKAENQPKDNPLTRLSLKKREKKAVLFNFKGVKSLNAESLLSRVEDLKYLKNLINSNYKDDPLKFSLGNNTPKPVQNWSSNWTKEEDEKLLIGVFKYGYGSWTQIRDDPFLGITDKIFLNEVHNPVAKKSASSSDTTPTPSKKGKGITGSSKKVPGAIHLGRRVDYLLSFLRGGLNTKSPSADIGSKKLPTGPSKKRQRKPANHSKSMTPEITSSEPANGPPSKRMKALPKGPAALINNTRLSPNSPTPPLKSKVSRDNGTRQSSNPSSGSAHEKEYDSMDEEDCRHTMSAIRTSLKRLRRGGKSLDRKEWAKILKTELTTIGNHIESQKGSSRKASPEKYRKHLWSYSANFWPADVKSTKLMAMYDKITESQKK
# Sequence of Protein translocase subunit SecA (Escherichia coli (strain K12)) (P10408 whole entry): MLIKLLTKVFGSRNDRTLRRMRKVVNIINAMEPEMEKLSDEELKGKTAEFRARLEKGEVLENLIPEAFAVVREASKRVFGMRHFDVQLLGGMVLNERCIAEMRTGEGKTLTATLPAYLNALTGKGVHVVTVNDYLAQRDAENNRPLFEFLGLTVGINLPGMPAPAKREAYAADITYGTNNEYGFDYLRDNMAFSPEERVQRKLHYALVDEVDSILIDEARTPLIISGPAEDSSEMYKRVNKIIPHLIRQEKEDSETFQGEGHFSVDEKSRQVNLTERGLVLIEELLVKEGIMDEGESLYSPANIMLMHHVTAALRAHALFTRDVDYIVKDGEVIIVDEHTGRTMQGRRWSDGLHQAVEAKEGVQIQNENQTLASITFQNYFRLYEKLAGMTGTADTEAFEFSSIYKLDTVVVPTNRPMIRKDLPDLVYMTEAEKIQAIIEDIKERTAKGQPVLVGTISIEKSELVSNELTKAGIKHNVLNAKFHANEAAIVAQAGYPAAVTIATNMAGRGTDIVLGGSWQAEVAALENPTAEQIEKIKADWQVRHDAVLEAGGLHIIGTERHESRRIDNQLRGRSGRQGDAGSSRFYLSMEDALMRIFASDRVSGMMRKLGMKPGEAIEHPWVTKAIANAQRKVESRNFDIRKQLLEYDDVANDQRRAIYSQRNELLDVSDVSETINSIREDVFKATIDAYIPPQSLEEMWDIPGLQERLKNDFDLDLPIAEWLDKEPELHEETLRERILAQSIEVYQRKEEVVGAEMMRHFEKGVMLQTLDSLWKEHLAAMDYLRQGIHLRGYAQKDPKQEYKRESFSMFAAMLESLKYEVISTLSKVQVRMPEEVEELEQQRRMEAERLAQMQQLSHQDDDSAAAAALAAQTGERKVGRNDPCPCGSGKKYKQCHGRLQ
Compound,Percent Effect [1],Percent Effect [2],Percent Effect [3],Percent Effect [4],Percent Effect [5],Percent Effect [6],Percent Effect [7],Percent Effect [8],Percent Effect [9],Percent Effect [10],Percent Effect [11]
CCCc1noc(CCC(=O)N2CCCC2c2noc(C3CC3)n2)n1 (configuration not stated),-5.01%,10.1%,1.8%,21.9%,-0.85%,1.52%,-1.56%,12%,1.48%,1.27%,-2.93%
C1CC(NCc2nc(C3CC3)no2)CN(Cc2noc(C3CC3)n2)C1 (configuration not stated),-2.33%,24.3%,-2.39%,-3.6%,-6.32%,-12.4%,11.2%,27%,-0.493%,6.17%,-4.12%
COc1ccc(CN2CCc3ncnc(OC(C)C)c3CC2)cc1,2.24%,10.7%,7.06%,-5.75%,-6.37%,-53.9%,16.2%,19%,-14.6%,0%,-4.41%
CCn1cc(NC(=O)NCC(c2cccs2)N(C)C)cn1 (configuration not stated),0.424%,18.4%,-2.49%,5.82%,-3.76%,-3.83%,7.69%,2.58%,5.39%,19.5%,-7.09%
CN1CCN(Cc2ccccc2CNC(=O)c2ccc(Br)cc2F)CC1,-2.05%,5.41%,-1.3%,7.25%,-1.86%,3.72%,3.35%,9.27%,5.38%,11.1%,-4.37%
CN(C)CCn1c(=O)oc2ccc(NC(=O)C3CCCO3)cc21 (configuration not stated),-6.72%,5.33%,-5.94%,4.64%,-1.85%,1.56%,6.8%,5.49%,8.2%,11.1%,-5.1%
Cc1cc(C)n(C2CCCN(C(=O)CCCNc3ncccn3)C2)n1 (configuration not stated),-6.94%,13.9%,-2.21%,-4.67%,3.38%,2.8%,10.6%,-0.293%,4.17%,20.2%,-26.7%
Cc1cc(CN2CCc3nn(C(C)C)c(=O)cc3C2)no1,-6.46%,0%,-5.64%,2.16%,-0.781%,0.833%,14.1%,-0.957%,7.92%,8.54%,-7.52%
CC(C)c1nnc2ccc(N3CCC(C(=O)Nc4nccs4)CC3)nn12,-2.74%,9.33%,5.47%,1.19%,3.54%,-0.528%,12.6%,82.9%,13.8%,23.1%,-2.21%
Cc1nc(CNC(C)c2ccc(OCC(=O)NC3CC3)cc2)cs1 (configuration not stated),-1.09%,19%,-0.957%,-2.32%,-2.15%,-8.82%,23.8%,3.09%,4.17%,-48.1%,-24.3%
Cc1noc(C2CCN(C(=O)c3c(C)noc3C)CC2)n1,-3.97%,10.8%,-5.85%,7.55%,1.47%,0.248%,11.9%,-25.3%,6.45%,13.6%,-4.31%
COc1ncccc1CNC(=O)NC1CCOc2ccccc21 (configuration not stated),-3.57%,5.41%,-0.164%,13.2%,5.48%,0.185%,-4.85%,10.6%,0%,13.4%,-3.69%
CC(=O)N1CCCN(C(=O)NCCc2cc(Cl)cc(Cl)c2)CC1,-3.3%,-8.86%,10.6%,0.0308%,-2.77%,7.1%,1.54%,13.1%,0%,2.53%,-17.6%
Cc1ccc(S(=O)(=O)NC2CNC(=O)C2)cc1C (configuration not stated),-5.32%,8.22%,-5.53%,-8.87%,0.588%,1.82%,3.9%,-1.25%,7.53%,12.5%,-3.53%
O=C(c1cnc(C2CC2)s1)N1CCCC(n2cccn2)C1 (configuration not stated),-2.59%,8.11%,-1.44%,-0.959%,-7.26%,-5.61%,1.26%,21%,6.4%,11.1%,-5.53%
CN(C(=O)Cc1ccc2c(c1)OCCO2)C1CCCC1,3.58%,10.5%,1.6%,-8.7%,-3.8%,-7.1%,3.55%,14.1%,3.19%,10.4%,-0.571%
Cc1[nH]ccc1C(=O)Nc1cccc(CN2CCC(CO)CC2)c1,-3.65%,23.7%,-7.05%,-13.3%,0.876%,-17.8%,8.34%,30.6%,3.19%,13%,-9.32%
COc1cc(NC(=O)c2cc(C)sc2C)c(C(=O)N(C)C)cc1OC,0.25%,7.79%,-2.17%,6.61%,4.42%,-37.2%,19.1%,-8.35%,4.3%,13.6%,-1.78%
O=C(NCCNc1ncccn1)N1CCSCC1,-0.808%,13.5%,-7.4%,9.38%,3.87%,-5.21%,7.39%,11.3%,5.42%,16.1%,-9.99%
CCNC(=O)[C@@H]1C[C@H](NC(=O)c2ccccc2C#N)CN1CCCSC,-6.15%,-2.74%,-0.485%,8.44%,0.794%,0.399%,11.4%,-3.71%,2.08%,18.5%,1.18%
CCc1ncncc1C(=O)NCCN1CCC(C)CC1,-1.34%,-4.17%,-7.77%,0.13%,5.54%,-2.21%,4.21%,-30.7%,1.05%,0%,-2.04%
O=C(Nc1nc2c(s1)CCC2)c1cccnc1N1CCOCC1,-0.311%,-2.63%,9.51%,-0.88%,-4.19%,11.8%,4.7%,2.75%,0%,-2.6%,1.45%

# Reference: ChEMBL document CHEMBL3988442, “University of Dundee, Small-Polar-MMV Screening Library” (2021)
